± gives the standard deviation of the averaged measurements. Whole data set: some 25,000 sequences, median “ln(normalized median fluorescence intensity)” near 8.9, cut for the highest 2% near 10. The entries come from a sample that favours the highest values as a whole.

The test has as its system PfAP2-LT AP2 domain (GST-tagged). As to the kind of experiment: gcPBM binding intensity (ln(normalized median fluorescence intensity)); higher = stronger DNA binding. In outline: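 DNA-binding domains from P. falciparum, fused to GST and produced in E. coli, were put on an Agilent 4 × 180k double-stranded probe array for 1 h in 1× PBS holding 1% milk, 0.2 mg/ml BSA, 0.5% salmon testes DNA and 0.03% Triton X-100. Probes were primer-extended, 36 bp long and drawn from intergenic genomic regions, with negative controls included. After Alexa488 anti-GST antibody detection and a 488 nm scan, binding intensity was set as the highest Masliner-normalised natural-log median intensity across replicate spots of either probe orientation.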
For the sequence “TTTTATTTATCATACACACACAGAAAAAAAAAAAAA [CACACA_site158]”, the “gcPBM binding intensity (ln)” value came to 8.89 ± 0.32.

For “ATTCATATGAAACACACACACACACCCATAAAAAAA [CACACA_site3246]”, the “gcPBM binding intensity (ln)” value was 10.2 ± 0.2.

Regarding “GGGCATATAATATAAAGTACAGGACTATAAAAATAT [XGTACX_site4481]”, the “gcPBM binding intensity (ln)” value is 8.86 ± 0.59.

For the sequence “GTTTTATAAAAAGGCGCACACATATACATAAATATA [CACACA_site1864]”, the “gcPBM binding intensity (ln)” value was determined as 9.37 ± 0.47.

“CCTGAACACATACATACACACACACTAATAAAAAAA [CACACA_site8023]”: the “gcPBM binding intensity (ln)” value is 9.69 ± 0.46.

With “ACACATACATATACATACACATTGTTTTCATGCATC [XGTACX_negctrl_site126]”, the “gcPBM binding intensity (ln)” value was found to be 9.2 ± 0.39.

As for “TAACACATAAATAAATATATACATATATATAAAATA [CACACA_negctrl_site375]”, the “gcPBM binding intensity (ln)” value came to 8.81 ± 0.46.

In the case of “GATAAATTAAAACACACACACATATATATATATATA [CACACA_site3962]”, the “gcPBM binding intensity (ln)” value came out at 9.99 ± 0.042.

Consider “AATAAATATAAATAAATAAATATATATATATATTTG [CACACA_negctrl_site1486]”, for which the “gcPBM binding intensity (ln)” value was found to be 8.56 ± 0.4.

For the sequence “TATATATGTTCAATATGTACATATATATAAGTGTAT [XGTACX_site5157]”, the “gcPBM binding intensity (ln)” value came to 8.79 ± 0.41.

With “AAAAAATGCGACATGTGTACACATATATATATATAT [XGTACX_site1679]”, the “gcPBM binding intensity (ln)” value was found to be 9.81 ± 0.3.

In the case of “TAATAAATAAATGACACACACACACGCAAAAAAAAA [CACACA_site7275]”, the “gcPBM binding intensity (ln)” value was 9.94 ± 0.19.

In the case of “ACATTCTATACATACACACCCACACCCAAAAAAAAA [CACACA_site863]”, the “gcPBM binding intensity (ln)” value turned out to be 9.59 ± 0.042.

On to “GTTTAAAATCTTTGCACACATATAAATAAATATATT [CACACA_site2555]”, for which the “gcPBM binding intensity (ln)” value is 8.9 ± 0.41.

For “CGCACCCAAATATATACACACATATATATATATATA [CACACA_site1651]”, the “gcPBM binding intensity (ln)” value was determined as 10.1 ± 0.16.

On to “CAAAAAAACAAACACACACACACACCCATATATATA [CACACA_site3653]”, for which the “gcPBM binding intensity (ln)” value worked out at 10.25 ± 0.085.

On to “TTATATTCTTTTCTCTTTCTACTTTTTTTTTTTTTT [XGTACX_negctrl_site317]”, for which the “gcPBM binding intensity (ln)” value worked out at 8.45 ± 0.69.

For “TTACACTAAATATGTTCACACATTTTTTCCATCATA [CACACA_site4647]”, the “gcPBM binding intensity (ln)” value came to 8.79 ± 0.45.

With “ATTTTCTATATCTTTCAACACACAAATTTTTTTTTC [CACACA_site7918]”, the “gcPBM binding intensity (ln)” value was 8.85 ± 0.45.

With “AATAAAATATAATAATTAATATATATATATATATAA [GTGCAC_negctrl_site457]”, the “gcPBM binding intensity (ln)” value was found to be 8.65 ± 0.45.

As to “TATAAAAAGCATAACACACACATGTCAATATATATA [CACACA_site1111]”, the “gcPBM binding intensity (ln)” value was found to be 9.31 ± 0.35.

On to “TACAAACACCCATATACACACAAAAAAAAAATAAAA [CACACA_site5421]”, for which the “gcPBM binding intensity (ln)” value was determined as 9.24 ± 0.49.

For the sequence “AAAAAAATAAAACACACACACAAAAAAATAAAAATA [CACACA_site465]”, the “gcPBM binding intensity (ln)” value is 9.56 ± 0.3.

For “TAATATGCATAAAATTGTACAAACTTACATATAATA [XGTACX_site2752]”, the “gcPBM binding intensity (ln)” value turned out to be 8.92 ± 0.45.

On to “TAAAAGGGGATATATGAACACACAAAAAAAAAATAT [CACACA_site8940]”, for which the “gcPBM binding intensity (ln)” value turned out to be 9.04 ± 0.64.

Turning to “ATAATCCACAAGCACACACACACACCCATATATATA [CACACA_site1268]”, the “gcPBM binding intensity (ln)” value was determined as 10.1 ± 0.35.

Consider “TATAGATACATATACACACACACACCGACATATATA [CACACA_site9138]”, for which the “gcPBM binding intensity (ln)” value came to 10.2 ± 0.14.

Take “CATACACAGAAACACACACACATATATACATATATA [CACACA_site1094]”: the “gcPBM binding intensity (ln)” value was found to be 9.98 ± 0.24.

Take “TATAACACACAATGATGTACATTACATTATTTTTTA [XGTACX_site2076]”: the “gcPBM binding intensity (ln)” value worked out at 8.79 ± 0.45.

“CTCCATATGAAACACACACACAAATGAAAAAAATAT [CACACA_site3018]”: the “gcPBM binding intensity (ln)” value was 9.82 ± 0.4.

As to “AAAAAAAAAAAACACACACACACACTAATATATAAA [CACACA_site8302]”, the “gcPBM binding intensity (ln)” value was found to be 10.3 ± 0.35.

Turning to “AAGAAAAGAAACAAAAAAAAAAAGAAATAAAAGGAA [TGCATGCA_negctrl_site171]”, the “gcPBM binding intensity (ln)” value was 8.61 ± 0.62.

In the case of “AAACATAAGAAACACACACACATATATATATATATA [CACACA_site3642]”, the “gcPBM binding intensity (ln)” value was determined as 10.32 ± 0.064.

Consider “TGATAAGAAAAAGACTTTTCCTTCTTACTTTCTATG [CACACA_negctrl_site782]”, for which the “gcPBM binding intensity (ln)” value worked out at 8.55 ± 0.59.

On to “TTTAAATATTTTATAGCATGCTACCAATATGTATAT [TGCATGCA_site291]”, for which the “gcPBM binding intensity (ln)” value came out at 8.83 ± 0.52.

“AAAAAAAAAAAACATACACACAAATAAATACATACA [CACACA_site6073]”: the “gcPBM binding intensity (ln)” value turned out to be 9.23 ± 0.36.

“TTATTATTCCCTCATTTTGTTACCATTATTTCAATT [CACACA_negctrl_site1023]”: the “gcPBM binding intensity (ln)” value is 8.88 ± 0.54.

In the case of “TATATATACATATACACACATACGTACATACATATA [CACACA_site3585]”, the “gcPBM binding intensity (ln)” value is 9.13 ± 0.39.

With “AATTATTTATTGAGAGTGCAACAAATTATTTCAAAT [GTGCAC_site9461]”, the “gcPBM binding intensity (ln)” value was determined as 8.44 ± 0.49.

On to GTTAATTTTTGTATAGTGCAAAAATATAATAGTATG, for which the “gcPBM binding intensity (ln)” value was 8.64 ± 0.48.

With “GGATTTTAATGAACACGTACATAAAATTAAATAAAT [XGTACX_site7023]”, the “gcPBM binding intensity (ln)” value is 8.73 ± 0.45.

Turning to “AAGAAAAGCATAGATGCACACATATATATATATATA [CACACA_site8675]”, the “gcPBM binding intensity (ln)” value was found to be 10.2 ± 0.32.

As for “AATAAATAAGCACATACACACATACATACATACATA [CACACA_site6075]”, the “gcPBM binding intensity (ln)” value was 9.54 ± 0.26.

Consider “TCCTTTTCTTAATTTAAAAAATATAAAAAAAACGAA [CACACA_negctrl_site1821]”, for which the “gcPBM binding intensity (ln)” value turned out to be 7.94 ± 0.34.

Turning to “AAAAAAAAAAAAAACACACACACATAGACCTCCAAT [CACACA_site3563]”, the “gcPBM binding intensity (ln)” value was determined as 10.2 ± 0.26.

Source of the values: the supplement of paper PMC11417369.
